Results reported in PubChem BioAssay AID1159580 (chemical genetic matrix, 2015).
“And” between values parts separate entries of the source, which are not always exact repeats. Identical values can stand only once. Screen size: about 5,500 compounds; about 2,000 (36%) were called active. Roughly 18% stayed inconclusive and do not appear here. Rule as the data show it: active = normalized growth mostly below about 0.91 (no sharp cut-off); inconclusive = no clear call, values can overlap the other calls; inactive = mostly above about 0.92. The list shows a part of the results.

Test: chemical genetic growth profiling, strain panel (AID 1159580);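 also: tested at 20 µM; growth read once vehicle control cultures reached saturation at 30 °C; 1 = growth at the plate median or of vehicle wells; lower values mean less growth of the strain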
Conditions: growth OD

Measured: normalized growth

NC(N)=NC(N)=Nc1ccccc1
inactive: S. cerevisiae deletion strains, locus YJR066W, strain TOR1, stronger effect = lower value 0.931 | S. cerevisiae deletion strains, locus YKL009W, strain mrt4, stronger effect = lower value 0.998 | S. cerevisiae deletion strains, locus YKL068W, stronger effect = lower value 0.996 | S. cerevisiae deletion strains, locus YKL085W, strain MDH1 (second series), stronger effect = lower value 1 | S. cerevisiae deletion strains, locus YKL085W, strain MDH1, stronger effect = lower value 1 | S. cerevisiae deletion strains, locus YKL160W, strain elf1, stronger effect = lower value 0.991 | S. cerevisiae deletion strains, locus YKL190W, strain CNB1, stronger effect = lower value 1 | S. cerevisiae deletion strains, locus YKR001C, strain vps1, stronger effect = lower value 0.994 | S. cerevisiae deletion strains, locus YKR026C, strain gcn3, stronger effect = lower value 1 | S. cerevisiae deletion strains, locus YKR091W, strain srl3, stronger effect = lower value 0.994 | S. cerevisiae deletion strains, locus YLL001W, strain dnm1, stronger effect = lower value 0.982 | S. cerevisiae deletion strains, locus YLL026W, stronger effect = lower value 1 | S. cerevisiae deletion strains, locus YLL041C, strain sdh2, stronger effect = lower value 1 | S. cerevisiae deletion strains, locus YLR027C, strain aat2, stronger effect = lower value 1 | S. cerevisiae deletion strains, locus YLR039C, strain RIC1, stronger effect = lower value 1.05 | S. cerevisiae deletion strains, locus YLR058C, strain SHM2, stronger effect = lower value 1.02 | S. cerevisiae deletion strains, locus YLR102C, strain apc9, stronger effect = lower value 0.994 | S. cerevisiae deletion strains, locus YLR113W, strain HOG1, stronger effect = lower value 0.988 | S. cerevisiae deletion strains, locus YLR221C, strain rsa3, stronger effect = lower value 1 | S. cerevisiae deletion strains, locus YLR258W, strain gsy2, stronger effect = lower value 0.988 | S. cerevisiae deletion strains, locus YLR262C, strain YPT6 (second series), stronger effect = lower value 0.985 | S. cerevisiae deletion strains, locus YLR262C, strain YPT6, stronger effect = lower value 1.05 | S. cerevisiae deletion strains, locus YLR268W, strain sec22, stronger effect = lower value 0.997 | S. cerevisiae deletion strains, locus YLR320W, strain mms22, stronger effect = lower value 0.993 | S. cerevisiae deletion strains, locus YLR330W, strain CHS5, stronger effect = lower value 1.01 | S. cerevisiae deletion strains, locus YLR342W, strain FKS1 (second series), stronger effect = lower value 1.02 | S. cerevisiae deletion strains, locus YLR342W, strain FKS1, stronger effect = lower value 1 | S. cerevisiae deletion strains, locus YLR357W, strain rsc2, stronger effect = lower value 0.998 | S. cerevisiae deletion strains, locus YLR370C, strain arc18, stronger effect = lower value 1.01 | S. cerevisiae deletion strains, locus YLR371W, strain rom2, stronger effect = lower value 0.986 | S. cerevisiae deletion strains, locus YLR384C, strain iki3, stronger effect = lower value 0.999 | S. cerevisiae deletion strains, locus YLR418C, strain cdc73, stronger effect = lower value 0.951 | S. cerevisiae deletion strains, locus YML016C, strain PPZ1, stronger effect = lower value 1.02 | S. cerevisiae deletion strains, locus YML032C, strain rad52, stronger effect = lower value 0.991 | S. cerevisiae deletion strains, locus YML120C, strain ndi1, stronger effect = lower value 0.995 | S. cerevisiae deletion strains, locus YML124C, strain tub3, stronger effect = lower value 0.991 | S. cerevisiae deletion strains, locus YMR058W, strain fet3, stronger effect = lower value 1 | S. cerevisiae deletion strains, locus YMR078C, strain ctf18, stronger effect = lower value 0.998 | S. cerevisiae deletion strains, locus YMR125W, strain sto1, stronger effect = lower value 0.982 | S. cerevisiae deletion strains, locus YMR129W, stronger effect = lower value 0.996 | S. cerevisiae deletion strains, locus YMR205C, strain PFK2, stronger effect = lower value 1.01 | S. cerevisiae deletion strains, locus YMR223W, strain ubp8, stronger effect = lower value 0.99 | S. cerevisiae deletion strains, locus YMR231W, strain pep5, stronger effect = lower value 0.994 | S. cerevisiae deletion strains, locus YMR263W, strain SAP30, stronger effect = lower value 0.993 | S. cerevisiae deletion strains, locus YMR307W, strain GAS1, stronger effect = lower value 1.04 and 0.978 | S. cerevisiae deletion strains, locus YNL067W, strain RPL9B, stronger effect = lower value 1.03 | S. cerevisiae deletion strains, locus YNL071W, strain lat1, stronger effect = lower value 1.01 | S. cerevisiae deletion strains, locus YNL128W, strain TEP1, stronger effect = lower value 1.01 and 1.02 | S. cerevisiae deletion strains, locus YNL175C, strain NOP13, stronger effect = lower value 1.02 | S. cerevisiae deletion strains, locus YNL183C, strain NPR1, stronger effect = lower value 0.923 | S. cerevisiae deletion strains, locus YNL197C, strain WHI3, stronger effect = lower value 1.02 | S. cerevisiae deletion strains, locus YNL209W, strain ssb2, stronger effect = lower value 1 | S. cerevisiae deletion strains, locus YNL224C, strain SQS1, stronger effect = lower value 0.998 | S. cerevisiae deletion strains, locus YNL233W, strain BNI4, stronger effect = lower value 1.02 | S. cerevisiae deletion strains, locus YNL248C, strain rpa49, stronger effect = lower value 0.998 | S. cerevisiae deletion strains, locus YNL250W, strain rad50, stronger effect = lower value 0.992 | S. cerevisiae deletion strains, locus YNL271C, strain bni1, stronger effect = lower value 0.994 | S. cerevisiae deletion strains, locus YNL298W, strain CLA4, stronger effect = lower value 0.993 | S. cerevisiae deletion strains, locus YNL307C, strain MCK1, stronger effect = lower value 1 | S. cerevisiae deletion strains, locus YNL322C, strain KRE1 (second series), stronger effect = lower value 1 | S. cerevisiae deletion strains, locus YNL322C, strain KRE1, stronger effect = lower value 1 | S. cerevisiae deletion strains, locus YNR049C, strain mso1, stronger effect = lower value 1.01 | S. cerevisiae deletion strains, locus YNR052C, strain pop2, stronger effect = lower value 0.991 | S. cerevisiae deletion strains, locus YOL006C, strain TOP1, stronger effect = lower value 1.03 | S. cerevisiae deletion strains, locus YOL012C, strain htz1 1.06 | S. cerevisiae deletion strains, locus YOL147C, strain pex11, stronger effect = lower value 0.991 | S. cerevisiae deletion strains, locus YOR001W, strain rrp6, stronger effect = lower value 0.989 | S. cerevisiae deletion strains, locus YOR061W, strain CKA2, stronger effect = lower value 1.01 | S. cerevisiae deletion strains, locus YOR069W, strain VPS5, stronger effect = lower value 1.01 | S. cerevisiae deletion strains, locus YOR070C, strain gyp1, stronger effect = lower value 1 | S. cerevisiae deletion strains, locus YOR080W, strain dia2, stronger effect = lower value 0.98 | S. cerevisiae deletion strains, locus YOR083W, strain WHI5 (second series), stronger effect = lower value 1.02 | S. cerevisiae deletion strains, locus YOR083W, strain WHI5, stronger effect = lower value 0.996 | S. cerevisiae deletion strains, locus YOR106W, strain vam3, stronger effect = lower value 1 | S. cerevisiae deletion strains, locus YOR136W, strain idh2, stronger effect = lower value 0.995 | S. cerevisiae deletion strains, locus YOR144C, strain elg1, stronger effect = lower value 0.994 | S. cerevisiae deletion strains, locus YOR184W, strain ser1, stronger effect = lower value 0.977 | S. cerevisiae deletion strains, locus YOR231W, strain MKK1, stronger effect = lower value 1.01 | S. cerevisiae deletion strains, locus YOR265W, strain rbl2, stronger effect = lower value 1.01 | S. cerevisiae deletion strains, locus YOR270C, strain vph1, stronger effect = lower value 1.06 | S. cerevisiae deletion strains, locus YOR290C, strain snf2, stronger effect = lower value 0.987 | S. cerevisiae deletion strains, locus YOR316C, strain cot1, stronger effect = lower value 0.996 | S. cerevisiae deletion strains, locus YPL051W, strain arl3, stronger effect = lower value 0.996 | S. cerevisiae deletion strains, locus YPL055C, strain LGE1, stronger effect = lower value 0.993 | S. cerevisiae deletion strains, locus YPL078C, strain atp4, stronger effect = lower value 1 | S. cerevisiae deletion strains, locus YPL106C, strain sse1, stronger effect = lower value 0.955 | S. cerevisiae deletion strains, locus YPL240C, strain hsp82, stronger effect = lower value 0.986 | S. cerevisiae deletion strains, locus YPL241C, strain CIN2, stronger effect = lower value 1.01 | S. cerevisiae deletion strains, locus YPL256C, strain CLN2, stronger effect = lower value 0.996 | S. cerevisiae deletion strains, locus YPR119W, strain clb2, stronger effect = lower value 0.991 | S. cerevisiae deletion strains, locus YPR141C, strain kar3, stronger effect = lower value 0.98 | S. cerevisiae deletion strains, locus YPR163C, strain tif3, stronger effect = lower value 0.999 | S. cerevisiae deletion strains, locus YPR167C, strain met16, stronger effect = lower value 0.996 | S. cerevisiae deletion strains, strain wtn01, stronger effect = lower value 1 | S. cerevisiae strains, strain wild type, stronger effect = lower value 1.01
